# NOMO-1 viab – STK33 inhibitor candidate reducing NOMO-1 cell viability; inhibition, % (concentration not given with the values); 37,000 tested, 7.5% active; NOMO-1 AML viability, CellTiter-Glo luminescence, 72 h; in the data active = inhibition above about 80%; inconclusive = no clear call, values can overlap the other calls
# MITF inhib – inhibitors of MITF; 37,000 tested, 0.28% active; AID 2240; inhibition, % (no concentration beside the values); TRPM1 promoter luciferase, luminescence, 24 h; in the data active = inhibition above about 85%; inconclusive = no clear call, values can overlap the other calls; inactive = below about 68%;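 also: human melanocyte line stably carrying TRPM1 promoter luciferase reporter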
# PD-1 reversal – activators reversing PD-1 mediated T-cell inhibition | primary human CD4 T cells, PD-L1 beads, CellTiter-Glo 96 h | activation, % (test concentration not listed) | 29,000 tested, under 10 active; call rule not given here;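 also: 0% = median vehicle wells and 100% = positive control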
# Shh pathway inh – blocks Sonic Hedgehog signaling. Shh-LIGHT2 Gli-luciferase reporter, 30 h. inhibition, % (test concentration not listed). 22,000 tested, 2.1% active. AID 2313;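 active = mean inhibition across valid replicates above about 65%, limit read from the data; inconclusive = mean under the limit, yet half or more replicates past it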;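 also: pathway switched on by Shh-conditioned medium diluted 1 in 25 in low serum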
# Active calls of the source: *; ? = inconclusive; . = no result shown. Sampled rows, rich in hits. Any-hit rate of the full collection: about 8.1%.
SMILES,NOMO-1 viab,MITF inhib,PD-1 reversal,Shh pathway inh
C[C@@H]1CN([C@H](C)CO)C(=O)c2cc(NC(=O)Nc3ccccc3)ccc2O[C@@H]1CN(C)Cc1ccncc1,-5,-10,0,-8
CCCC(O)c1c(O)cccc1C1(O)CC(=O)C/C1=C\C(O)CC(=O)O (stereo unspecified),121*,15,-15,-4
Cc1csc2sc(COC(=O)Nc3ccccc3)c(C)c12,120*,13,0,?
C/C=C/C1=C(Cl)C(=O)[C@@H](O)[C@@]1(O)C(=O)OC,108*,23,-9,48
CN(C)C(=S)SCC(=O)c1ccc(Cl)cc1,16,-48,1,-95
CCc1ccccc1NC(=O)CSc1nc2ccc(C(=O)c3ccccc3)cc2[nH]1,12,21,1,.
CN1CCN(S(=O)(=O)c2ccc(Br)cc2)CC1,28,-18,0,-18
C[C@@H]1CN([C@H](C)CO)C(=O)c2cc(NC(=O)Nc3ccc(F)cc3)ccc2O[C@@H]1CN(C)Cc1ccc(Oc2ccccc2)cc1,124*,14,-2,?
C[C@@H]1CCCCO[C@@H](CN(C)Cc2ccc(Cl)c(Cl)c2)[C@@H](C)CN([C@H](C)CO)C(=O)c2cc(NC(=O)Nc3ccccc3)ccc2O1,103*,15,-2,-5
C[C@@H]1CN([C@@H](C)CO)C(=O)Cc2cc(NS(=O)(=O)c3ccccc3)ccc2O[C@@H]1CN(C)Cc1ccc(Cl)c(Cl)c1,62,35,-4,55
Cc1ccc(S(=O)(=O)Nc2ccc3c(c2)C(=O)N([C@H](C)CO)C[C@@H](C)[C@@H](CN(C)Cc2ccc(Oc4ccccc4)cc2)O3)cc1,70,54,-1,?
COc1ccc(S(=O)(=O)Nc2ccc3c(c2)CC(=O)N([C@@H](C)CO)C[C@H](C)[C@H](CN(C)Cc2ccc(Oc4ccccc4)cc2)O3)cc1,28,18,4,-15
C[C@H]1CN([C@@H](C)CO)C(=O)c2cccc(NC(=O)Nc3ccc(C(F)(F)F)cc3)c2O[C@@H]1CN(C)Cc1ccc(Oc2ccccc2)cc1,89*,21,.,-31
OC(CNC1CCCC1)Cn1c2ccccc2c2ccccc21 (stereo unspecified),96*,19,-13,.
C[C@@H]1CN([C@H](C)CO)C(=O)Cc2cc(NC(=O)Nc3ccc(F)cc3)ccc2O[C@H]1CN(C)CC1CCCCC1,?,12,.,-58
C[C@@H]1CN([C@@H](C)CO)C(=O)c2cccc(NC(=O)Nc3ccccc3)c2O[C@@H]1CN(C)Cc1ccccc1,17,-25,0,19
Cc1ccc(S(=O)(=O)Nc2ccc3c(c2)C(=O)N([C@H](C)CO)C[C@@H](C)[C@@H](CN(C)C(=O)Nc2ccccc2)O3)cc1,19,9,-2,-12
COC(=O)c1ccc(Cl)c(NC(=O)CSc2nc(-c3ccccc3)cc(C(F)(F)F)n2)c1,113*,41,-2,.
COc1ccc(NC(=O)Nc2ccc3c(c2)CC(=O)N([C@H](C)CO)C[C@@H](C)[C@H](CN(C)S(=O)(=O)c2ccc(C)cc2)O3)cc1,-5,2,0,-10
COc1ccc(OC)c(NC(=O)c2ccc(Cl)c(S(=O)(=O)Nc3ccc(C)cc3)c2)c1,93*,16,-2,.
C[C@H](CO)N1C[C@H](C)[C@@H](CN(C)Cc2ccc(-c3ccccc3)cc2)Oc2c(NC(=O)C3CCOCC3)cccc2C1=O,34,0,1,13
C[C@H](CO)N1C[C@H](C)[C@@H](CN(C)Cc2ccc(C(=O)Nc3ccccc3N)cc2)Oc2c(NC(=O)c3cnccn3)cccc2C1=O,118*,16,-2,.
CN1CCN(CC(=O)N2N=C(c3c(-c4ccccc4)c4cc(Cl)ccc4[nH]c3=O)CC2c2ccccc2)CC1 (stereo unspecified),124*,1,-12,.
CC(C)NC(=O)Nc1ccc2c(c1)C(=O)N([C@H](C)CO)C[C@H](C)[C@H](CN(C)Cc1ccc(C(F)(F)F)cc1)OCCCC[C@@H](C)O2,40,14,2,.
C[C@H]1CN([C@@H](C)CO)C(=O)Cc2cc(NC(=O)CCC(F)(F)F)ccc2O[C@H]1CN(C)S(=O)(=O)c1ccc(F)cc1,126*,32,-1,-6
SMILES,NOMO-1 viab,MITF inhib,PD-1 reversal,Shh pathway inh
COC(=O)c1ccc(Cl)c(NC(=O)CSc2nc(C)cc(C(F)(F)F)n2)c1,41,3,.,.
CC(C)NC(=O)N(C)C[C@@H]1Oc2ccc(NS(C)(=O)=O)cc2C(=O)N([C@@H](C)CO)C[C@H]1C,25,7,1,-14
C[C@H](CO)N1C[C@H](C)[C@H](CN(C)Cc2ccc(C(=O)Nc3ccccc3N)cc2)Oc2ccc(NC(=O)Cc3ccccc3)cc2C1=O,104*,13,-2,.
Nc1nc(COc2cccc3cccnc23)nc(Nc2ccccc2)n1,91*,-66,-8,.
C[C@H](CO)N1C[C@H](C)[C@H](CN(C)Cc2ccc(-c3ccccc3)cc2)Oc2ccc(NS(=O)(=O)c3ccc(F)cc3)cc2CC1=O,95*,0,3,-8
C[C@H]1CN([C@@H](C)CO)C(=O)c2cc(NC(=O)Nc3ccc(F)cc3)ccc2O[C@H]1CN(C)Cc1ccc(Oc2ccccc2)cc1,22,-2,-1,.
